Compounds with a hit are over-represented: about 13% of the library has one in this group of screens.
FMDV inh: blocks foot and mouth disease virus. 410,000 compounds, 1.2% hits. FMDV antiviral cell-based qHTS. AID 1159524. Potency, µM (titrated, usually from 57.9 µM), inactives show top-dose activity change, negative = inhibition, actives largely listed as inhibitors; calls by dose curve; tested in HEK293T cells; further: read-out not given here; potency means the concentration at half of the fitted maximal effect; on the % scale 0 is the no-effect control and ±100 the full control effect; nearly all actives have a fitted effect of over 45% in size
LASV entry inh: Lassa virus entry inhibition; Lassa virus pseudotype entry inhibition, cell reporter; Potency, µM (highest dose often 37.9 µM), for inactives: at the top dose activity change, negative = inhibition, usual class: inhibitors; 300,000 compounds, 1.2% hits; calls by dose curve; tested in HEK293 cells; further: potency means the concentration at half of the fitted maximal effect; on the % scale 0 is the no-effect control and ±100 the full control effect; nearly all actives have a fitted effect of over 50% in size
Cycloheximide cs: counter-screen for Shiga toxin inhibitors: cycloheximide protein synthesis inhibition | AID 2314 | cell reporter, cycloheximide protein synthesis inhibition counterscreen | max response, % | 300,000 compounds, 12% hits; in the data active means max response mostly above about 13%, no sharp cut-off; inactive means mostly below about 14%; further: read at 38.3 µM for the half of the compounds with a filed dose; 0% is about no effect
Marburg entry inh: blocks Marburg virus binding to or entry into cells; Marburg virus pseudotyped entry inhibition, cell reporter; Potency, µM (titrated, usually from 37.8 µM), without a hit: top-dose activity change, negative = inhibition, most hits filed as inhibitors; 300,000 compounds, 1.8% hits; AID 540276; calls by dose curve; tested in HEK293 cells; further: potency means the concentration at half of the fitted maximal effect; on the % scale 0 is the no-effect control and ±100 the full control effect
Shiga inhibitor: blocks Shiga toxin action in Vero cells; Vero cells, Shiga toxin protein synthesis inhibition reporter; inhibition, % at 38.7 µM; 290,000 compounds, 9.2% hits; in the data active means inhibition mostly above about 28%, no sharp cut-off; inactive means mostly below about 43%; further: 0% is about no effect
HCV inh: HCV inhibition; AID 651820; Potency, µM (doses to about 41.8 µM), inactives show at the top dose activity change, negative = inhibition, usual class: inhibitors; Huh7.5.1 HCVcc-Cre infection, luciferase reporter, 44 h; 340,000 compounds, 3.4% hits; active means well fitted inhibition curve with a large enough effect; inconclusive means small, poorly fitted or top-dose-only effect, or another doubt; inactive means no such curve, though single readings can be large or run the other way; further: potency means the concentration at half of the fitted maximal effect; on the % scale 0 is the no-effect control and ±100 the full control effect
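Whole-lifecycle infectious HCVcc-Cre system; cells 1,000/well, compound then virus (~0.5 moi) added 4 h after plating, 44 h culture. Luciferase read 15 sec following 15 min substrate incubation, room temp.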
The depositor's hits bear a star; ? = inconclusive; . = no result shown; + = active, no number; [ ] = dose if it differs, or a comment.

SMILES | FMDV inh | LASV entry inh | Cycloheximide cs | Marburg entry inh | Shiga inhibitor | HCV inh
CC(=O)N1N=C(c2ccccc2)CC1c1ccc2c(c1)OCO2 (stereo unspecified) | 8% | . | 22 | . | 19 | -16%
CCN(CC)S(=O)(=O)c1nnc(NC(=O)c2ccc(C(C)C)cc2)s1 | -25% | ? | . | . | . | .
CCc1cccc(CC)c1NC(=O)/C(C#N)=C/c1ccccc1C(F)(F)F | 25µM* | ? | -9 | ? | -6 | 11µM*
COc1ccc(N2CC(O)=C(c3nc(C)cs3)C2=N)cc1 | . | -1% | 6 | 15% | 28 | -34%
N#CCOc1ccccc1/C=C/c1nc2ccccc2c(=O)[nH]1 | 17% | ? | 30* | ? | 83* | -9%
CSCC(=O)N1CCCC(CNC(=O)c2ccc(-c3ccccc3)cc2)C1 (stereo unspecified) | -4% | -2% | 12* | -1%[46.1 µM] | 22 | ?
Cc1ccccc1S(=O)(=O)Nc1nc2ccccc2nc1N1CCc2ccccc2C1 | 6% | 9% | 37* | -22% | 93* | 20%
CCOc1ccccc1NC(=O)c1cc2ccccc2oc1=O | 29% | 2% | 10 | ? | 13 | 15%
CCOC(=O)c1ccc(NC(=O)c2ccc(CN3CCc4ccccc4C3)cc2)cc1 | ? | -23% | -3 | ? | 40 | 1.4µM*
O=C(CCC(=O)c1cccs1)NCc1ccncc1 | -8% | 1% | -6 | 18%[46.1 µM] | -10 | 35%
CCCCNC(=O)Nc1cc(C)on1 | 25% | 4% | 12 | 2% | 13 | 4%
Oc1c(/C=N/c2ccccn2)sc2ccccc12 | -15% | . | 40* | . | 61* | 14%
COc1ccc(NC(=O)c2ccc(CN3CCc4ccccc4C3)cc2)cc1OC | -29% | . | 9 | . | -3 | 13µM*
CCN(CC(=O)Nc1ccc2c(c1)OCCO2)C(=O)/C=C/c1ccc(OC)c(OC)c1 | -9% | -5% | . | 0% | . | -6%
Cc1cccc(C2Nc3ccccc3C(=O)N2CCc2ccccc2)n1 (stereo unspecified) | . | 27% | 22 | -19% | 27 | -10%
Nc1ccc(-c2nc3ccccc3o2)cc1 | 38% | . | 57* | . | 91* | -23%
Cc1nc2ccc(S(=O)(=O)NC(C(=O)N3CCC(C)CC3)C(C)C)cc2s1 (stereo unspecified) | -12% | . | -5 | . | 2 | 7%
Cc1cccn2c(=O)c3cc(C(=O)NCc4ccco4)c(=N)n(CCc4ccccc4)c3nc12 | -17% | 21%[46.1 µM] | 17* | ? | 46* | -28%
CC(=O)Nc1cccc(OCc2ccc(F)cc2)c1 | 11% | 23% | 3 | ? | 19 | 15%
O=C(C1CCCN(S(=O)(=O)c2cc(Cl)ccc2Cl)C1)N1CCCCCC1 (stereo unspecified) | ? | -14% | -1 | -37% | -10 | ?
CN1CCN(C(=O)c2cc3nc(-c4ccccc4)cc(-c4ccccc4)n3n2)CC1 | 73% | 14% | -1 | -19% | -6 | 11µM*
c1ccc(-c2onc3cc4c(cc23)OCCO4)cc1 | 41% | -1% | 35* | 15% | + | ?
Fc1ccc(-c2cc(C(F)(F)C(F)F)[nH]n2)cc1 | 0% | 6% | 27* | -8%[14.2 µM] | 65* | ?
Cc1ccc(CN(Cc2ccccn2)C(=O)Nc2c(F)cccc2F)cc1 | -18% | -22%[46.1 µM] | -3 | 25%[46.1 µM] | 5 | -6%
O=C(NCCN1CCN(c2ccccc2)CC1)c1ccc(NC(=O)C2CCCO2)cc1 (stereo unspecified) | 6% | -3% | 0 | 14% | -19 | 2%
SMILES | FMDV inh | LASV entry inh | Cycloheximide cs | Marburg entry inh | Shiga inhibitor | HCV inh
CCn1c(=O)c(C(=O)CN2CCN(Cc3ccc4c(c3)OCO4)CC2)c(N)n(Cc2ccccc2)c1=O | -12% | -15%[46.1 µM] | 1 | ? | -14 | -9%
O=C(N/N=C/C1CC=CCC1)c1cc2ccccc2cc1O (stereo unspecified) | 6% | 10% | 13* | -27% | 39 | -10%
Fc1ccc(/C=N/Nc2nccnc2Cl)cc1 | 52% | . | 40* | . | 96* | 4%
O=C(Nc1ccc(Cl)cc1C(=O)Nc1ccc(Br)cn1)c1ccco1 | ? | 14% | 13 | ? | 44 | ?
Cc1cc(F)c(F)c(C(=O)NC2CC2)c1Cl | . | 1% | -2 | 11% | -15 | 1%
N#C/C(=C\c1cc([N+](=O)[O-])c(N2CCOCC2)cc1N1CCOCC1)c1nc2ccccc2[nH]1 | -15% | ? | 0 | ? | -1 | ?
COc1ccc(C=C(C(C)=O)C(C)=O)cc1OC | 28µM* | -14% | -1 | -7% | 8 | 3%
COCCCNc1ccn2nc(-c3ccccc3)cc2n1 | -42% | . | . | . | . | .
CCC(C)C(=O)Nc1nc2ccc(OC)cc2s1 (stereo unspecified) | 7% | ? | 42* | ? | 71* | -26%
Cc1ccc2[nH]c(=O)c(CN(Cc3cccs3)S(=O)(=O)c3ccc4c(c3)OCCO4)cc2c1 | -8% | 0% | -1 | -26% | -13 | 2%
Cc1cc(C)c2c(N)c(C(=O)N/N=C/c3cccnc3)sc2n1 | 41% | -2% | 43* | ? | 43 | -15%
Cn1cccc1C(=O)OCc1csc(-c2ccccc2)n1 | -6% | ? | 22* | ? | 77* | -22%
O=C(N/N=C/c1cccc([N+](=O)[O-])c1)C1CC1c1ccccc1 (stereo unspecified) | -1% | 2.2µM* | -1 | ? | -8 | -15%
Cc1ccc(-c2nnn3c2nc(Cl)c2ccccc23)cc1 | ? | 13%[46.1 µM] | 20 | 21%[46.1 µM] | 9 | -17%
Cc1nn(-c2ccccc2)c(C)c1/C=N/NC(=O)CSc1nnc(SCc2ccc(Cl)cc2)s1 | ? | 9.2µM* | 41* | ? | 26 | 14µM*
CCc1ccc(N(CC)C(=O)c2ccc3c(=O)n4c(nc3c2)CCCCC4)cc1 | 40µM* | -24%[46.1 µM] | . | -20%[46.1 µM] | . | .
COc1ccc(C(=O)/C=C/Nc2ccc([N+](=O)[O-])cc2)cc1 | 28% | 1% | 85* | 20% | 114* | -5%
CC(C)n1c(SCCCc2ccccc2)nc2c1c(=O)[nH]c(=O)n2C | ? | 4% | -5 | -25% | -9 | ?
COc1ccc2[nH]c(N=Nc3ccccc3C)c(O)c2c1 | 10% | ? | 16 | 29% | + | ?
Cc1ccc(CSCC(=O)N2CCN(c3ccccc3)CC2)cc1 | -24% | ? | 7 | ? | 12 | -3%
Fc1ccc(Nc2ncnc3ccccc23)cc1 | 23% | 26% | 22* | ? | . | -27%
CCOc1ccc(NC(=O)CCNS(=O)(=O)c2ccc3c(c2)CC(C)N3C(C)=O)cc1 (stereo unspecified) | 7% | . | -2 | . | -1 | 8%
NC(=S)N/N=C1\CC(c2ccc3c(c2)OCCCO3)Oc2ccc(F)cc21 (stereo unspecified) | ? | ? | 15 | ? | 33 | 8.9µM*
CSc1ccccc1NC(=O)CN(C)C(=O)COc1ncnc2ccccc12 | 9% | 5% | . | -7% | . | ?
Clc1ccc(-c2nnc(-c3ccccc3Cl)o2)cc1 | -3% | ? | 46* | ? | 115* | -2%
CCCC(C(=O)NC(C)(C)C)N(CC1CCCO1)C(=O)c1snc(C(N)=O)c1N (stereo unspecified) | 1% | -12% | 1 | 6%[46.1 µM] | -4 | -1%
O=c1[nH]c([N+](=O)[O-])nn1C(c1ccccc1)c1ccccc1 | -20% | . | -4 | . | -4 | 13%
CCc1ccc(CNC(=O)c2ccc(CS(=O)(=O)Cc3cccc(C)c3)o2)cc1 | ? | -24%[46.1 µM] | . | . | . | .

Screens as filed in PubChem BioAssay.
